From the supplement of paper PMC9135407
Where “and” joins values, the source holds several entries; their conditions need not be identical. Identical values can stand only once. Counter-ions that a name gives are not always drawn. The campaign covered roughly 5,800 compounds. About 620 (11%) showed activity. The entries come from a sample that favours actives as a whole. Values without a mark were called inactive.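 Rule for the calls: active = score above a cut-off or among the top three wells of a plate; in these data no inactive exceeds 0.85.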

System: primary human hepatic stellate cells (donor 1)
Assay: scaled lipid accumulation score (0 = DMSO-like, 1 = nortriptyline-like); higher = stronger HSC inactivation (lipid re-accumulation), active = hit call of the paper
Conditions: 48 h
[1] = library stock concentration: 10 mM
[2] = library stock concentration: 3.33 mM
[3] = library stock concentration: 1 mM

**Q.** For `C[C@@H]1CC2C3C[C@H](F)C4=CC(=O)C=C[C@]4(C)[C@@]3(F)[C@@H](O)C[C@]2(C)[C@@]1(O)C(=O)COC(=O)C(C)(C)C` (stereo partly specified) [Flumethazone pivalate], which “scaled lipid accumulation score” value (library stock concentration: 4 mM) is on record?
**A.** 0.012

**Q.** And the “scaled lipid accumulation score” value [1]?
**A.** ≤ 0

**Q.** How did the “scaled lipid accumulation score” value [2] turn out when `c1ccc2c(-c3ccncc3)c[nH]c2c1` [Rho Kinase Inhibitor III, Rockout] was run?
**A.** ≤ 0

**Q.** For `COc1ccc(-c2ccc3cc(C(=O)O)ccc3c2)cc1C12CC3CC(CC(C3)C1)C2` [Adapalene], which “scaled lipid accumulation score” value [2] is on record?
**A.** ≤ 0

**Q.** And the “scaled lipid accumulation score” value [1]?
**A.** ≤ 0

**Q.** `COc1ccc(-c2ccc3cc(C(=O)O)ccc3c2)cc1C12CC3CC(CC(C3)C1)C2` was tested. Which “scaled lipid accumulation score” value [1] did it give?
**A.** 0.008

**Q.** For `COc1cc(-c2cc(-c3cccc(O)c3)cnc2N)cc(OC)c1OC`, which “scaled lipid accumulation score” value [2] is on record?
**A.** ≤ -0.009

**Q.** What about the “scaled lipid accumulation score” value [1] of the same compound?
**A.** ≤ 0

**Q.** Which “scaled lipid accumulation score” value does the source give for `CC(=O)NC(CC(=O)O)C(=O)O` (racemic) [Aspartic acid, N-acetyl (R,S)] here?
**A.** 0.182

**Q.** With `N/C(=N\C(=O)c1nc(Cl)c(N)nc1N)NCc1ccccc1` [Benzamil] as the compound, how does the “scaled lipid accumulation score” value (library stock concentration: 6.3 mM) read?
**A.** 0.287

**Q.** `N[C@H](Cc1ccccc1)C(=O)O` [D-phenylalanine] was tested. Which “scaled lipid accumulation score” value [1] did it give?
**A.** ≤ -0.022

**Q.** `Cl.N/C(=N\Cc1ccccc1)NC(=O)c1nc(Cl)c(N)nc1N` was tested. Which “scaled lipid accumulation score” value (library stock concentration: 14 mM) did it give?
**A.** 1.1 (active)

**Q.** `Cl.N/C(=N\C(=O)c1nc(Cl)c(N)nc1N)NCc1ccc(Cl)cc1Cl` was tested. Which “scaled lipid accumulation score” value (library stock concentration: 11.8 mM) did it give?
**A.** 0.876 (active)

**Q.** Which “scaled lipid accumulation score” value [1] does the source give for `NC(=O)NC(=O)Cc1ccccc1` [Phenacemide] here?
**A.** ≤ 0

**Q.** Which “scaled lipid accumulation score” value [1] does the source give for `Cl.N/C(=N\C(=O)c1nc(Cl)c(N)nc1N)NCc1ccccc1` [Benzamil hydrochloride] here?
**A.** 1.09 (active)

**Q.** For `N/C(=N\C(=O)c1nc(Cl)c(N)nc1N)NCc1ccccc1` [Benzamil hydrochloride], which “scaled lipid accumulation score” value is on record?
**A.** 0.168

**Q.** How did the “scaled lipid accumulation score” value [3] turn out when `CCCCC/C=C\CCCC/C=C\C/C=C\CCCC(=O)O` [5(Z),8(Z),14(Z)-Eicosatrienoic Acid] was run?
**A.** ≤ 0

**Q.** `CCCCC[C@H](O)/C=C/[C@@H]1[C@H](C/C=C\CCCC(=O)O)[C@@H](O)C[C@H]1O` [8-iso Prostaglandin F2.alpha.] was tested. Which “scaled lipid accumulation score” value [3] did it give?
**A.** ≤ 0

**Q.** How did the “scaled lipid accumulation score” value [1] turn out when `CC(C)(C)n1nc(-c2cccc3ccccc23)c2c(N)ncnc21` [1-Naphthyl PP1] was run?
**A.** 0.016

**Q.** What does the source list for `CC(C)(C)C#Cc1cc(N(C(=O)[C@H]2CC[C@H](C)CC2)[C@H]2CC[C@H](O)CC2)c(C(=O)O)s1` [VX-222 (VCH-222, Lomibuvir)]?
**A.** scaled lipid accumulation score [2]: ≤ 0; scaled lipid accumulation score [1]: 0.047

**Q.** How did the “scaled lipid accumulation score” value [1] turn out when `Cc1c(O)c(=O)ccn1C` was run?
**A.** ≤ 0

**Q.** With `O.O.O.O.O=C([O-])CC(O)(CC(=O)[O-])C(=O)[O-].[Li+].[Li+].[Li+]` [Lithium citrate] as the compound, how does the “scaled lipid accumulation score” value (library stock concentration: 9.5 mM) read?
**A.** ≤ 0

**Q.** What about the “scaled lipid accumulation score” value [1] of the same compound?
**A.** 0.016

**Q.** For `CCCCC/C=C\C\C=C/C=C/C=C/CC(=O)CCCC(=O)O` [5-Ketoeicosatetraenoic acid], which “scaled lipid accumulation score” value (library stock concentration: 100 uM) is on record?
**A.** ≤ -0.021

**Q.** For `CC(C)NCC(O)COc1ccccc1-n1cccc1` (stereo unspecified) [Isamoltane hemifumarate], which “scaled lipid accumulation score” value [1] is on record?
**A.** 0.25

**Q.** For `CCCCCC=CCC=CCC=CCC=CCCCC(=O)SCC(O)CO` (stereo unspecified) [Arachidonoyl-1-thio-Glycerol], which “scaled lipid accumulation score” value [3] is on record?
**A.** 0.021

**Q.** For `CC(C)(Oc1ccc(Cl)cc1)C(=O)OCCOC(=O)c1cccnc1` [Etofibrate], which “scaled lipid accumulation score” value [2] is on record?
**A.** ≤ 0

**Q.** What about the “scaled lipid accumulation score” value [1] of the same compound?
**A.** ≤ -0.001

**Q.** What does the source list for `C[C@@H]1C[C@H]2[C@@H]3CCC4=CC(=O)C=C[C@]4(C)[C@@]3(F)[C@@H](O)C[C@]2(C)[C@@]1(O)C(=O)CO` [Dexamethasone (DHAP)]?
**A.** scaled lipid accumulation score [2]: 0.017; scaled lipid accumulation score [1]: ≤ 0

**Q.** Which results are given for `C[C@@H]1C[C@H]2[C@@H]3CCC4=CC(=O)C=C[C@]4(C)[C@@]3(F)[C@@H](O)C[C@]2(C)[C@@]1(O)C(=O)CO` [Dexamethasone]?
**A.** scaled lipid accumulation score (library stock concentration: 5.1 mM): ≤ -0.006 and ≤ -0.001; scaled lipid accumulation score [1]: ≤ 0 and ≤ -0.006; scaled lipid accumulation score (library stock concentration: 12.7 mM): 0.007

**Q.** Which “scaled lipid accumulation score” value [1] does the source give for `CN(C)CCC=C1c2ccccc2Sc2ccc(Cl)cc21` [Chlorprothixene] here?
**A.** 1.03 (active)

**Q.** For `CN(C)CC/C=C1\c2ccccc2Sc2ccc(Cl)cc21.Cl` [Chlorprothixene hydrochloride], which “scaled lipid accumulation score” value is on record?
**A.** 0.902 (active)

**Q.** For `CN(C)CC/C=C1\c2ccccc2CSc2ccccc21` [Dosulepin hydrochloride], which “scaled lipid accumulation score” value is on record?
**A.** 0.845

**Q.** How did the “scaled lipid accumulation score” value [2] turn out when `CN(C)CC/C=C1/c2ccccc2Sc2ccc(Cl)cc21` [Chlorprothixene] was run?
**A.** 0.345

**Q.** Which results are given for `CN(C)CC/C=C1/c2ccccc2Sc2ccc(Cl)cc21` [Chlorprothixene hydrochloride]?
**A.** scaled lipid accumulation score (library stock concentration: 5.7 mM): 0.756; scaled lipid accumulation score [1]: 0.429 and 0.701

**Q.** `C[C@@H]1O[C@@H]1P(=O)(O)O` [Fosfomycin] was tested. Which “scaled lipid accumulation score” value [1] did it give?
**A.** ≤ 0

**Q.** `C[C@@H]1O[C@@H]1P(=O)(O)O` [Phosphomycin disodium] was tested. Which “scaled lipid accumulation score” value [1] did it give?
**A.** ≤ -0.055

**Q.** Which results are given for `CCN1C(=CC(C)=O)Sc2ccc(OC)cc21`?
**A.** scaled lipid accumulation score [2]: ≤ -0.009; scaled lipid accumulation score [1]: ≤ 0

**Q.** For `CCCCCCCCCCC(C)(C)C(=O)Nc1c(OC)cc(OC)cc1OC`, which “scaled lipid accumulation score” value [1] is on record?
**A.** 0.164 and ≤ -0.001

**Q.** With `CC/C=C/C/C=C/C/C=C/C/C=C/CCCCC(=O)OC` [Stearidonic Acid methyl ester] as the compound, how does the “scaled lipid accumulation score” value [3] read?
**A.** 0.048

**Q.** For `O=C(c1cn(Cc2cncn2Cc2ccc(Br)cc2)cc1-c1cccc2ccccc12)N1CCOCC1`, which “scaled lipid accumulation score” value [2] is on record?
**A.** ≤ -0.003

**Q.** And the “scaled lipid accumulation score” value [1]?
**A.** 0.723

**Q.** Which “scaled lipid accumulation score” value (library stock concentration: 80 uM) does the source give for `CNCc1ccc(-c2[nH]c3cc(F)cc4c3c2CCNC4=O)cc1` [Rucaparib] here?
**A.** ≤ 0

**Q.** And the “scaled lipid accumulation score” value (library stock concentration: 400 uM)?
**A.** ≤ 0

**Q.** And the “scaled lipid accumulation score” value (library stock concentration: 2 mM)?
**A.** 0.588

**Q.** `CNCc1ccc(-c2[nH]c3cc(F)cc4c3c2CCNC4=O)cc1.O=P(O)(O)O` [Rucaparib] was tested. Which “scaled lipid accumulation score” value [1] did it give?
**A.** 1.12 (active)

**Q.** `CNCc1ccc(-c2[nH]c3cc(F)cc4c3c2CCNC4=O)cc1.O=P(O)(O)O` was tested. Which “scaled lipid accumulation score” value [1] did it give?
**A.** 1.47 (active)

**Q.** Which “scaled lipid accumulation score” value [2] does the source give for `CNCc1ccc(-c2[nH]c3cc(F)cc4c3c2CCNC4=O)cc1` here?
**A.** 0.213

**Q.** How did the “scaled lipid accumulation score” value [3] turn out when `CCCCCCCCCCCCCCCCCCCCCCC(=O)OCC` [Ethyl Tricosanoate] was run?
**A.** ≤ 0

**Q.** With `CCCCCCCCCSCCCCCCCC(=O)O` [9-Thiastearic Acid] as the compound, how does the “scaled lipid accumulation score” value [3] read?
**A.** 0.031
